High-throughput results as filed in PubChem.
HIV RNase H inh-1: inhibitors of HIV-1 reverse transcriptase RNase H; P04585; RT-RNase H RNA/DNA duplex cleavage, fluorescence; inhibition, % at 10 µM; 65,000 compounds, 1.9% hits; AID 565; in the data active means inhibition above about 50%
HIV RNase H inh-2: confirmation of HIV-1 reverse transcriptase RNase H inhibitors; inhibition, % at 10 µM; shares compounds with HIV RNase H inh-1; Recombinant RT RNase H, fluorescent RNA/DNA duplex cleavage; 1,000 compounds, 39% hits; AID 651; in the data active means inhibition above about 48%; inconclusive means no clear call, values can overlap the other calls
Starred values were filed as active, the others as inactive; ? = inconclusive. The entries come from a sample that favours hits as a whole.

SMILES	HIV RNase H inh-1	others
COc1cc(OC)cc(C(=O)NCC(=O)N2CCCCC2)c1	-5
CCOC(=O)C1=C(C)NC(SCC(=O)Nc2nc(C)cs2)=C(C#N)C1c1cccs1 (centres undefined)	0
Nc1c(C(=O)NC2CCCC2)sc2nc(-c3cccs3)ccc12	-4
O=C1c2ccccc2C(=O)N1C/C=C/CN1C(=O)c2ccccc2C1=O	-20
CC(C)C(=O)Nc1cc(=O)[nH]c2ncnn12	-4
CC(C)CNC(=O)c1c(N)n(/N=C/c2cccnc2)c2nc3ccccc3nc12	5
COc1cccc(N2C(=O)C3C(C2=O)C2C=CC3C23CC3)c1 (centres undefined)	4
COc1ccc(OCC(O)Cn2c(Nc3cccc(C)c3)nc3c2c(=O)n(C)c(=O)n3C)cc1 (centres undefined)	6
O=S(=O)(Nc1ccc(S(=O)(=O)N2CCCCC2)cc1)c1ccc(Br)s1	-7
CCOc1cc(C(=O)CSc2nnc(CNc3ccc(Cl)cc3)o2)ccc1NC(=O)CC	67*	HIV RNase H inh-2=14
CCNC(=O)NC(=O)COC(=O)c1ccccc1SCC(=O)NC(=O)NCC	4
Cc1ccc(-c2nnn(CC(=O)N(CC(=O)NC(C)C)c3cnc4ccccc4c3)n2)o1	-5
O=C(NCc1ccccc1)N1CCN(c2ccc(Cl)c(Cl)c2)CC1	-5
Cc1nc2ccc(S(=O)(=O)NCC(=O)N3CCC(N4CCCCC4)CC3)cc2s1	-15
CCOc1ccc(C2C(C#N)=C(N)SC(N)=C2C#N)cc1OC	69*	HIV RNase H inh-2=5
CN(C)c1ccc(-c2ccccc2)nn1	-10
c1cncc(-c2nn3cnnc3s2)c1	4
CCOC(=O)c1c(NC(=O)c2nn(CC)cc2Br)c(C#N)cn1-c1ccccc1	-56
c1coc(-c2nc3nc4ccccc4nc3n2-c2ccc3c(c2)OCCO3)c1	-29
O=C(O)C(Cc1c[nH]c2ccccc12)NS(=O)(=O)c1cccc2nsnc12 (centres undefined)	7
C=CCSc1nc2c(c(=O)[nH]c(=O)n2C)n1Cc1ccc(C)cc1	84*	HIV RNase H inh-2=31
CCn1cc(S(=O)(=O)CC(=O)Nc2ccc(OC)cc2)c2ccccc21	-1
CCOC(=O)c1sc(C)c2c(=O)n(CCCN3CCOCC3)cnc12	-4
Cc1sc(-n2c(C)ccc2C)c(C#N)c1C	65*	HIV RNase H inh-2=?
COc1ccccc1N(CN1CCCC1=O)C(=O)COc1ccccc1	-9
SMILES	HIV RNase H inh-1	others
O=C(CSc1ccc2nnc(-c3ccc(Cl)cc3)n2n1)N1CCN(c2ccccc2)CC1	60*	HIV RNase H inh-2=48
CN1CCN(C(=O)c2sc(=S)n(-c3ccccc3)c2N)CC1	95*	HIV RNase H inh-2=59*
CCOC(=O)N1CCN(C(=O)c2cnn3c(C(F)F)cc(-c4ccc(C)cc4)nc23)CC1	-10
N#Cc1c(NC(=O)CSc2nnnn2C2CCCCC2)sc2c1CCCC2	0
CC1(C)Cc2c(c(N3CCOCC3)nc3sc(-c4ccc(C(=O)O)o4)c(N)c23)CO1	8
O=S(=O)(c1ccccc1)N1CCN(S(=O)(=O)c2ccccc2)C1	-9
Cc1ccc2oc(=O)c3cc(C(=O)N4CCN(C(=O)c5ccco5)CC4)sc3c2c1	-19
N#Cc1c(N)[nH]c(=S)c(C#N)c1-c1ccccc1	82*	HIV RNase H inh-2=-5
CC1SC(c2cccc(Cl)c2)NC1=O (centres undefined)	60*	HIV RNase H inh-2=14
Cc1ccc(NC(=O)CSc2n[nH]c(-c3ccncc3)n2)cc1C	-64
COc1cccc(-c2nnc3n2N=C(c2cccc(Br)c2)CS3)c1	54*	HIV RNase H inh-2=?
COc1ccc(Cl)cc1N1CC(c2nc3ccccc3[nH]2)CC1=O (centres undefined)	-6
CC(C)Cn1c2c(c(O)c(C(=O)Nc3ncccc3O)c1=O)CCCC2	8
Cn1nnnc1SCC(=O)N1CCN(c2cccc(Cl)c2)CC1	-5
Cc1ccnc(SCCn2c(N3CC(C)CC(C)C3)nc3c2c(=O)n(C)c(=O)n3C)n1 (centres undefined)	1
COc1ccc(OCc2nn3c(Cn4cnc5ccccc54)nnc3s2)cc1	-24
O=C(CN1C(=O)c2ccccc2S1(=O)=O)Nc1cccnc1	-5
N#Cc1c(NCCO)nc(NCc2ccccc2)c2c1CCN(Cc1ccccc1)C2	-20
CCn1c(SCC(=O)c2ccc(F)cc2)nnc1-c1ccoc1C	-7
COc1cccc2cc(C(C)=O)c(=O)oc12	-3
Cc1ccc(C2c3c(oc4ccccc4c3=O)C(=O)N2c2nnc(C(C)C)s2)o1 (centres undefined)	40
CC(C)C(C(=O)N1CCOCC1)N1C(=O)c2ccccc2C1=O (centres undefined)	-18
COc1ccc(-n2c(=S)[nH]c3cc(C(=O)NCc4ccco4)ccc3c2=O)cc1OC	-2
CSC1=NCCN1C(=O)c1c(F)cccc1F	-11
Nc1nnc(CSCc2ccc(F)cc2)s1	74*	HIV RNase H inh-2=62*
SMILES	HIV RNase H inh-1	others
COc1ccc(N2CSC3=C(C#N)C(c4cc(OC)ccc4OC)CC(=O)N3C2)c(OC)c1 (centres undefined)	86*	HIV RNase H inh-2=67*
COc1cc2[nH]c(=O)n(CCC(=O)NCc3cccnc3)c(=O)c2cc1OC	-2
COc1cc(OC)cc(C(=O)OCc2cc3ccccc3[nH]c2=O)c1	7
CCC(=O)Nc1cc(=O)[nH]c2ncnn12	1
O=C(COC(=O)C1c2ccccc2Oc2ccccc21)Nc1ccc2c(c1)OCO2	-14
COc1ccc(-n2nc3cc(C)c(NC(=O)CC(C)C)cc3n2)cc1	65*	HIV RNase H inh-2=61*
CCOC(=O)c1sc(N)c(C#N)c1COC(=O)CNC(=O)c1ccccc1	-10
CC(=O)c1sc(N2C(=O)c3oc4ccccc4c(=O)c3C2c2ccc(C)o2)nc1C (centres undefined)	71*	HIV RNase H inh-2=?
C=CCOc1cccc(C2C(C(=O)c3ccc(C)o3)=C(O)C(=O)N2c2nccs2)c1 (centres undefined)	-17
Cn1c(SCC(=O)Nc2nccs2)nnc1-c1ccncc1	8
CN(C)c1ccc(N=Cc2c(O)n(CCC3=CCCCC3)c(=O)[nH]c2=O)cc1	58*	HIV RNase H inh-2=51*
Cn1c2c(c(=O)n(C)c1=O)C(c1ccccc1OC(F)F)C1=C(CCCC1=O)N2 (centres undefined)	-2
COC(=O)C1=C(N)Oc2cc(C)n(CCN3CCOCC3)c(=O)c2C1c1cccnc1 (centres undefined)	-7
O=C(c1cc(S(=O)(=O)N2CCCCC2)ccc1F)N1CCCCC1	9
O=C(c1ccccc1F)N1CCN(S(=O)(=O)c2ccc(S(=O)(=O)N3CCCCC3)cc2)CC1	77*	HIV RNase H inh-2=78*
O=C(Nc1ccccc1)Nc1ccccn1	-10
CCOc1ccc(C(=O)Nc2cc(=O)n(C)c(=O)n2C)cc1	-2
c1ccc(Nc2cc(-c3ccccc3)nc3ncnn23)cc1	1
CCOC(=O)c1c(N)sc2c1CCC1C(=O)N(C3CCCCC3)C(=O)C21 (centres undefined)	74*	HIV RNase H inh-2=68*
CCOC(=O)c1c(N)sc2c1CCCC2	85*	HIV RNase H inh-2=-1
COc1ccc2c(c1)OC13CCN(C)CC1C2C(C(=O)c1ccc(F)cc1)C(=O)N3 (centres undefined)	-4
CC(=O)NC(Cc1ccccc1C)C(=O)NC1CCN(c2c3c(nc4ncnn24)CCC3)CC1 (centres undefined)	-9
CCCCCn1c2nc3ccccc3nc2c2c(=O)n(CC3CCCO3)c(C)nc21 (centres undefined)	0
OCn1ncn(-c2ccccc2)c1=S	9
O=C(NCCN1CCOCC1)c1ccc2c(c1)ncn2C1CCCCC1	-16
C/C(Cl)=C/Cn1c(SCc2ccc(Cl)cc2)nc2c1c(=O)[nH]c(=O)n2C	35
CCN(CC)C(=O)Cn1nnc(-c2ccc(C)o2)n1	3
N#Cc1c(NC(=O)CSCC(=O)O)sc2c1CCCC2	-3
N#Cc1ccsc1NC(=O)CSc1ncnc2ccccc12	26
